Results taken from the supplement of paper PMC4206461.

Tested on: Pseudomonas aeruginosa PA14 wild type
Assay: respiration area under curve with compound as sole nitrogen source, 24 h (OmniLog AUC (arbitrary units)); higher = more respiration / better utilisation as nitrogen source, active = 2000 or more
Conditions: plate: PM8
Protocol: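 Biolog Phenotype MicroArray plates PM6-PM8: each di/tripeptide is the sole nitrogen source (IF-0 medium with succinate/ferric citrate and dye mix A). Tetrazolium reduction was read in the OmniLog every 15 min for 24 h at 37°C and summarised as area under the respiration curve (arbitrary units). The paper counts values below 2000 as no respiration and above 8000 as solid respiration. Replicate datasets are averaged.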

| SMILES | respiration area under curve |
| --- | --- |
| N[C@@H](Cc1ccc(O)cc1)C(=O)NCC(=O)NCC(=O)O | 11300 (active) |
